# Screening data deposited in PubChem BioAssay by several laboratories.
# LYP act – activators of human LYP (PTPN22) phosphatase. Q9Y2R2. recombinant LYP, DiFMUP fluorescence; 0 = plate median, 100 = signal doubled. activation, % at 2 µM. 0.11% of 96,000 active;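 active = activation at 2 µM above a set limit, the mean plus 5 SD, cut at about 37% in these data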
# LYP inh 2 – blocks human PTPN22 phosphatase activity | recombinant LYP catalytic domain, DiFMUP fluorescence | Q9Y2R2 | 0.21% of 96,000 active | inhibition, % at 2 µM | AID 640;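 active = inhibition at 2 µM at or above a set limit, the screen mean plus 3 SD, cut at about 24% in these data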;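 also: 0% = DMSO with enzyme and 100% = enzyme fully blocked by orthovanadate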
# ERa SRC1 inh – ER-alpha (human) coactivator binding inhibition | P03372 | TR-FRET ER-alpha LBD / SRC-1 peptide, estradiol-bound | inhibition, % at 25.6 µM | 1.7% of 86,000 active; in the data active = inhibition above about 50%;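 also: 0% = receptor plus peptide control and 100% = peptide only without receptor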
# Target sequence (P03372 whole entry, looked up, the tested form may be a part): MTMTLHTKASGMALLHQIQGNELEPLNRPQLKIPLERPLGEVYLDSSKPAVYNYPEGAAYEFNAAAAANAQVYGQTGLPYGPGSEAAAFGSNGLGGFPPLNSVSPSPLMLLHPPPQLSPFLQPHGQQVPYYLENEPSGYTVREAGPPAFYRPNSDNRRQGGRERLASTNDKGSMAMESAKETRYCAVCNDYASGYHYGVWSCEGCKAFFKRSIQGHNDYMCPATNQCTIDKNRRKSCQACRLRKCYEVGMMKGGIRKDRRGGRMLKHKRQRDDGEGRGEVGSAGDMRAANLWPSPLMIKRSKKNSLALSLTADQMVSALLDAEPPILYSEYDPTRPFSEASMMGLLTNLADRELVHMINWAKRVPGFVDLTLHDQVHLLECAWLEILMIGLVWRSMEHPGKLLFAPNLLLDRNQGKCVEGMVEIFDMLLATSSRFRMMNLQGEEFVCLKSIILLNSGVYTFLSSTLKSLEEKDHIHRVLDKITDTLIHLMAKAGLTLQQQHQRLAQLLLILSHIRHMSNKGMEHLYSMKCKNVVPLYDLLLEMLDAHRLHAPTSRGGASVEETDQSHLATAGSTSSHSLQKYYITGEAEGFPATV
# ERa coact pot – ER-alpha (human) coactivator binding potentiation. coactivator binding (% of control), % at 25.6 µM. 1.3% of 86,000 active. P03372. AID 639. TR-FRET ERalpha-LBD/SRC-Cy5 coactivator binding, 2 h; 100 = basal binding, no effect; in the data active = activity above about 200%;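 also: binding measured in presence of low estradiol as agonist stimulus; 0% = peptide alone without receptor and 100% = receptor with peptide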
# ERb coact inh – blocks coactivator binding to human estrogen receptor beta; Q92731; TR-FRET ER-beta LBD / SRC1-Cy5 peptide binding; receptor agonist-loaded with 1 µM estradiol; inhibition, % at 25.6 µM; 1.3% of 86,000 active;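 active = compounds whose percent inhibition of the receptor-coactivator binding signal exceeds about 50% in the single-dose screen, limit read from the data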;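 also: 0% = receptor plus peptide wells without compound and 100% = peptide-only wells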
# FAK inh – inhibitors of human focal adhesion kinase | Q05397 | biochemical FAK kinase activity assay | inhibition, %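 (tested at 7 µM)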 | 0.84% of 97,000 active | AID 727; in the data active = inhibition above about 19%;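 also: 0% = DMSO and 100% = reference compound high control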
# * marks the source's active call; other numbers are inactive results; . = not tested or not shown; [ ] = another dose, or the depositor's remark. Only some compounds are listed: those with a hit (about 3.4% of all), similar ones and a draw of the others.
SMILES,LYP act,LYP inh 2,ERa SRC1 inh,ERa coact pot,ERb coact inh,FAK inh
CC(C)c1nc2oc3c(NCc4cccnc4)ncnc3c2c2c1CCC2,.,.,-10,515*[fluorescence artefact?],16,.
Cc1cc(C)n(C(=O)CCCCCCCCC(=O)n2nc(C)cc2C)n1,-3,6,-8,117,-12,-2
COC(=O)c1ccc(OC(=O)c2ccc(OCc3c(C)noc3C)c(OC)c2)cc1,.,.,51*[fluorescence artefact?],280*[fluorescence artefact?],49,.
CCOC(=O)N1CCC(NC(=O)Cn2ncn3c(cc4sc(CC)cc43)c2=O)CC1,.,.,44,112,57*[fluorescence artefact?],.
Cc1cc(C)c(S(=O)(=O)NCc2ccc3c(c2)cc(C)n3C)c(C)c1,-14,11,10,257*[fluorescence artefact?],12,2
COc1nn(CC(=O)N2N=C(C(F)F)CC2(O)C(F)F)cc1[N+](=O)[O-] (configuration not stated),2,0,-5,109,2,0
CCOc1ccc(Cn2nnc(C(=O)NCc3ccc(OC)cc3)c2N)cc1,6,-8,2,228*,7,-3
Cc1ccc2oc(=O)c3cc(C(=O)N4CCN(c5ncccn5)CC4)sc3c2c1,.,.,74*[fluorescence artefact?],142,29,.
CC(=O)SC(C)CC(=O)NCc1ccccc1 (configuration not stated),-1,1,0,104,-6,1
COC(=O)c1c(C(=O)OC)n(CCCN)c2ccc(C)cc12,-5,2,-7,120,-4,18
CCOC(=O)/C(N=Nc1c(Br)cc(Br)cc1Br)=C(\C)O,6,-8,.,.,.,14
Cn1c(SCC(=O)NC(=O)NCc2ccco2)nnc1-c1ccccc1,-1,5,59*[fluorescence artefact?],142,52*[fluorescence artefact?],15
Cc1ccc(-c2nc3s/c(=C\c4ccco4)c(=O)n3n2)cc1,1,-3,96*[fluorescence artefact?],23,58*,6
O=C(NC1CCS(=O)(=O)C1)c1c(NC(=O)C2COc3ccccc3O2)sc2c1CCCC2 (configuration not stated),4,-2,59*,148,32,1
Cc1ccccc1Nc1nc(N)nc(CSc2nc3ccccc3c(=O)n2C)n1,-6,7,78*,108,-9,1
COc1ccc2cc(CN(Cc3ccco3)Cc3nnnn3C3CCCCC3)c(=O)[nH]c2c1,-7,5,5,111,-2,2
O=CNC1CCCc2c1[nH]c1ccc(Cl)cc21 (configuration not stated),-1,1,0,101,-10,1
CC(C)(C)c1ccc(OCC(O)CSc2ncn[nH]2)cc1 (configuration not stated),8,-8,-5,96,-10,-1
Cn1c(SCC(=O)NCc2ccco2)nnc1-c1ccccc1,6,-11,-15,86,0,-1
Cc1cc(C)c2c(=O)[nH]c(SCC(=O)c3ccc(C(C)C)cc3)nc2n1,2,-1,12,558*[fluorescence artefact?],12,-10
CCCCc1ccc(-c2ccc(C)cc2O)nc1,0,0,22,203*[fluorescence artefact?],37,-6
CCCn1c(SCC(=O)N2c3ccccc3CCc3ccccc32)nc2c1c(=O)n(C)c(=O)n2C,11,-12,.,.,.,1
COc1ccccc1CNC(=O)CCS(=O)(=O)c1cccc2nonc12,-2,3,-7,119,-5,0
Cc1ccnc(NC(=O)c2ccc(N3C(=O)CCC3=O)cc2)c1,-4,4,21,224*,22,13
O=C1NCCN1CCNS(=O)(=O)c1ccc2ccccc2c1,3,-2,58*[fluorescence artefact?],122,-8,-7
SMILES,LYP act,LYP inh 2,ERa SRC1 inh,ERa coact pot,ERb coact inh,FAK inh
CCOC(=O)c1sc(NC(=O)c2ccco2)nc1-c1ccccc1,1,-5,6,271*[fluorescence artefact?],8,-10
CCOC(=O)CSc1nc2cc(OCC)ccc2cc1C#N,.,.,12,351*[fluorescence artefact?],18,.
COc1ccc2c(c1)c(=O)oc1cc3oc(C)c(C)c3cc12,1,0,67*,72,57*,6
COc1cccc(C2CC(c3cccc(OC)c3)n3nc(N)nc3N2)c1 (configuration not stated),.,.,-11,121,-2,.
CCOC(=O)c1c(NC(=O)CSc2nnc3c(n2)[nH]c2ccccc23)sc2c1CCN(C)C2,-5,2,.,.,.,20*
CCOC(=O)C1CCCN(C(=O)c2cc(Nc3ccc(OC)cc3)nc3ccccc23)C1 (configuration not stated),4,-4,15,113,-1,-1
COc1cc(/C=C2/C(=N)N3C=CSC3=NC2=O)ccc1OCCCOc1c(C)cccc1C,-14,12,90*[fluorescence artefact?],120,43,7
c1cncc(-c2nn3c(Cn4nnc5ccccc54)nnc3s2)c1,4,-5,-8,79,-10,-3
Cc1nc(SCC(=O)NCc2ccco2)c2c3c(sc2n1)CCCC3,-6,4,15,115,16,2
CC(C)(C(=O)c1ccccc1)/[N+]([O-])=C/c1ccc(Br)cc1,11,-8,.,.,.,1
O=C(Nc1ccccc1)c1cc2ccccc2o1,18,-17,4,84,2,0
COc1ccc2c(c1)c(=O)oc1cc(OCC(=O)N3CCc4ccccc4C3)ccc12,-18,16,71*[fluorescence artefact?],237*[fluorescence artefact?],62*,13
CC1Cc2ccccc2N1C(=O)CSc1nnc(-c2ccc(S(=O)(=O)N3CCCC3)cc2)o1 (configuration not stated),-3,1,7,374*,13,2
Cc1ccc2[nH]c3c(=O)n(CCC4=CCCCC4)cnc3c2c1,-5,5,13,335*[fluorescence artefact?],16,7
CC1(C(=O)OCC(=O)c2c[nH]c3ccccc23)CC1(Cl)Cl (configuration not stated),1,-1,.,.,.,0
Cc1nc2ccc(S(=O)(=O)NCC(=O)NCc3ccc4c(c3)OCO4)cc2s1,-27,27*,6,97,1,4
c1ccc(-c2nnc(-c3ccccc3)c(-c3c[nH]c4ccccc34)n2)cc1,-6,6,-7,96,-2,-7
Oc1c(Cl)cc(Cl)cc1Sc1cc(Cl)cc(Cl)c1O,.,.,97*,10,93*,.
O=C(Nc1ccccc1)c1[nH]ncc1[N+](=O)[O-],-6,1,.,.,.,-1
C=CCn1c(SCC(=O)N2CCc3ccccc3C2)nc2sc(C)cc2c1=O,-3,6,.,.,.,2
Cc1cc(NC(=O)CSc2nnc3c(C)cc4cc(C)c(C)cc4n23)no1,2,-2,74*[fluorescence artefact?],241*[fluorescence artefact?],37,7
Cc1ccc2c(c1)c1cccc3c1n2CCN3CCC(N)=O,-10,8,11,72,60*[fluorescence artefact?],12
CC1(C)Cc2ccccc2C(=O)N1,8,-4,-1,132,18,-7
COC(=O)c1ccc(-c2ccco2)n1Cc1nc(-c2ccc(OC)c(OC)c2)oc1C,.,.,70*[fluorescence artefact?],98,67*[fluorescence artefact?],.
